According to PubChem BioAssay (NCATS):
Several values for one entry are separate records, joined by “and”; a condition that tells them apart may be missing. Identical values can stand only once. Inconclusive results are not listed. Where a call stands in place of a potency, no number is given. Activity calls are given as the source filed them. Calls follow the shape of the dose curve; as a rule, active = well fitted cell-killing curve with a large enough effect; inconclusive = small, poorly fitted or top-dose-only effect; inactive = flat fitted curve, though single readings scatter.

experiment: qHTS of pediatric cancer cell lines to identify multiple opportunities for drug repurposing: Primary screen for TC32 cells (AID 1347089); details: TC32 Ewing sarcoma viability, CellTiter-Glo luminescence, 48 h; series mostly up to 45.8 µM; activity change, negative = cytotoxic: at the top concentration; also: nearly all actives have a fitted effect of over 60% in size
Excerpt: Drug repurposing or repositioning has been offered as a strategy for drug development in oncology programs. This approach has special potential for childhood cancers and other rare or orphan diseases, where the expected return on new drug development has been a disincentive to pharmaceuticals.
In this project we exploit the poly-pharmacology of drugs to discover new indications via phenotypic screening of a panel of 19 well-characterized cell lines derived from solid tumors seen in children and adolescents. The goal is to identify approved drugs with previously unrecognized anticancer properties that has the potential to reveal new mechanisms and biological processes involved in carcinogenesis or drug resistance. We employed a titration-based paradigm (quantitative high-throughput screening or qHTS), where all compounds were tested at multiple concentrations for their effect on cell viability. Concentration-response curves (CRCs) were derived directly from the primary screen, and both potency and efficacy values were used to identify compounds with robust bioactivity profiles. We screened the NIH Chemical Genomics Center (NCGC) Pharmaceutical Collection (NPC) and Mechanism Interrogation Plate (MIPE) small molecule collections of approved and investigational compounds against these cell lines; and measured metabolically active cells after 48 hours of compound treatment as a proxy for cell viability.
Assay Submitter: Nathalia J. Martinez, National Center for Advancing Translational Sciences, National Institutes of Health, Rockville, MD, USA; email: natalia.martinez@nih.gov
[1] Shen, M et al. Quantitative high-throughput phenotypic screening of pediatric cancer cell lines identifies multiple opportunities for drug repurposing. Oncotarget 2017 Dec 19;9(4):4758-4772. PMID 29435139.
The cells were obtained from University of North Carolina (UNC), Pediatric Preclinical Testing Program (PPT), and Coriell Institute (CI).
qHTS cell viability assay:
Cells were assayed in growth media at a density of 500-1,000 cells/well. Five microliters of cells were dispensed into 1,536-well, white, solid-bottom, TC-treated plates (Greiner Bio One) using a multidrop dispenser and incubated at 37 degrees C, 5% CO2, under a humidified atmosphere for 5 hours. Twenty-three nanoliters of compounds and controls (neutral control DMSO or positive control bortezomib at final concentration of 2.3 uM) were subsequently transferred by Kalypsys pintool. For primary screens, the MIPE collection was tested at 11-point dilutions (final concentrations range from 0.78 nM to 46 µM) and the NPC collection at 8-point dilutions (final concentrations range from 0.59 nM to 46 µM). Compounds tested in follow-up screens were assayed at 11-point dilutions. Cells were incubated for 48 hours, followed by addition of 3 uL of CellTiter-Glo (Promega). After a 15min incubation at room temperature, samples were analyzed for luminescence intensity using a ViewLux High-throughput CCD imager equipped with clear filters.
Potency is read from the fitted curve at half-maximal effect.

SMILES	Potency	activity change, negative = cytotoxic
CC(C)(C)C(=O)Oc1ccc(S(=O)(=O)Nc2ccccc2C(=O)NCC(=O)O)cc1	inactive	–
Clc1ccc(C(c2ccccc2Cl)C(Cl)Cl)cc1 (stereo not given)	inactive	–
Cc1ccc(C(=O)Nc2ccc(S(=O)(=O)O)c3cc(S(=O)(=O)O)cc(S(=O)(=O)O)c23)cc1NC(=O)c1cccc(NC(=O)Nc2cccc(C(=O)Nc3cc(C(=O)Nc4ccc(S(=O)(=O)O)c5cc(S(=O)(=O)O)cc(S(=O)(=O)O)c45)ccc3C)c2)c1	inactive	–
COC(=O)Nc1nc2ccc(C(=O)c3cccs3)cc2[nH]1	46.6 nM (active) and 236 nM (active)	–
COc1ccc(C2CNC(=O)C2)cc1OC1CCCC1 (stereo not given)	inactive	–
CC(CCc1ccc(O)cc1)NCCc1ccc(O)c(O)c1 (stereo not given)	inactive	–
CS(=O)(=O)CCNCc1ccc(-c2ccc3ncnc(Nc4ccc(OCc5cccc(F)c5)c(Cl)c4)c3c2)o1	–	18.4% (inactive)
COc1ccc(CCN(C)CCCC(C#N)(c2ccc(OC)c(OC)c2)C(C)C)cc1OC (stereo not given)	inactive	–
CCN1CCCC1CNC(=O)c1cc(S(=O)(=O)CC)c(N)cc1OC (stereo not given)	inactive	–
O=C(Nc1ccc([N+](=O)[O-])cc1Cl)c1cc(Cl)ccc1O	–	-13.2% [at 16 µM] (inactive)
C[C@H]1c2cccc(O)c2C(O)=C2C(=O)[C@]3(O)C(O)=C(C(N)=O)C(=O)[C@@H](N(C)C)[C@@H]3[C@@H](O)[C@@H]21	inactive	–
CC(COc1ccccc1)N(CCCl)Cc1ccccc1 (stereo not given)	inactive	–
Cc1ccc(-c2cc(C(F)(F)F)nn2-c2ccc(S(N)(=O)=O)cc2)cc1	inactive	–
C[C@@H]1CC(=O)NN=C1c1ccc(NN=C(C#N)C#N)cc1	inactive	–
CN(C)CCC=C1c2ccccc2C=Cc2ccccc21	inactive	–
COc1ccc2c(c1)c(CC(=O)O)c(C)n2C(=O)c1ccc(Cl)cc1	inactive	–
CCCCc1oc2ccccc2c1C(=O)c1cc(I)c(OCCN(CC)CC)c(I)c1	inactive	–
O=C1Cc2cc(CCN3CCN(c4nsc5ccccc45)CC3)c(Cl)cc2N1	inactive	–
CC(C)NCC(O)c1ccc(O)c(O)c1 (stereo not given)	–	12.4% (inactive)
CNCCCC12CCC(c3ccccc31)c1ccccc12	inactive	–

SMILES	Potency	activity change, negative = cytotoxic
CN1CCN(CCCN2c3ccccc3Sc3ccc(Cl)cc32)CC1	inactive	–
CN(C)C(=N)N=C(N)N	inactive	–
Nc1nnc(-c2cccc(Cl)c2Cl)c(N)n1	inactive	–
CCOC(=O)Nc1ccc(NCc2ccc(F)cc2)nc1N	inactive	–
COc1cc2nc(N(C)CCCNC(=O)C3CCCO3)nc(N)c2cc1OC (stereo not given)	inactive	–
Cc1cnc(C(=O)NCCc2ccc(S(=O)(=O)NC(=O)NC3CCCCC3)cc2)cn1	inactive	–
O=c1c(-c2ccc(O)cc2)coc2cc(O)cc(O)c12	inactive	–
CCC1(C)CC(=O)NC1=O (stereo not given)	inactive	–
Nc1ccn([C@H]2CC[C@@H](CO)O2)c(=O)n1	inactive	–
CCC1(c2ccccc2)C(=O)NCNC1=O	inactive	–
CC(C)(Oc1ccc(C2CC2(Cl)Cl)cc1)C(=O)O (stereo not given)	–	0% (inactive)
CN(CCOc1ccc(NS(C)(=O)=O)cc1)CCc1ccc(NS(C)(=O)=O)cc1	inactive	–
CN(C)c1nc(N(C)C)nc(N(C)C)n1	inactive	–
COc1nc(C)nc(Cl)c1NC1=NCCN1	inactive	–
CN1C(C(=O)Nc2ccccn2)=C(O)c2ccccc2S1(=O)=O	–	7.42% (inactive)
CN1C2CCC1CC(OC(=O)C(CO)c1ccccc1)C2 (stereo not given)	–	7.04% (inactive)
Cn1c(=O)c2[nH]cnc2n(C)c1=O	inactive	–
Clc1ccccc1C(c1ccccc1)(c1ccccc1)n1ccnc1	inactive	–
O=C1c2c(O)ccc(O)c2C(=O)c2c(NCCNCCO)ccc(NCCNCCO)c21	658 nM (active) and 59.2 nM (active)	–
COc1ccc2[nH]cc(CCNC(C)=O)c2c1	inactive	–
